Screens deposited in PubChem by National Center for Advancing Translational Sciences (NCATS).
ELG1 DNA repair: inhibitors of ELG1-dependent DNA repair in HEK293T cells; AID 504467; 2.3% of 330,000 active; Potency, µM (top dose mostly 46.1 µM), hits mostly inhibitors; HEK293T ELG1-luciferase reporter, luminescence, 16 h; DNA damage induced by 5-fluorouridine; further: nearly all actives have a fitted effect of over 55% in size
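HEK293T cells expressing luciferase-tagged ELG1 (2,000/well) received 5-Fluorouridine plus compound or DMSO for 16 hr at 37 °C. Luciferase was read by ONE-Glo luminescence after 30 min at room temperature.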
TDP1 cell CPT: DT40-hTDP1 cell growth loss with CPT. chicken DT40 Tdp1-/-;hTDP1 cells + 20 nM CPT, ATP luminescence, 48 h. Potency, µM (top dose mostly 46.2 µM), actives largely listed as inhibitors. 12% of 420,000 active. AID 686979; further: nearly all actives have a fitted effect of over 55% in size
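Chicken DT40 Tdp1-/- cells stably complemented with human TDP1 were seeded at 400 cells/well in medium containing 20 nM camptothecin, exposed to pin-transferred compounds, and grown at 37 °C for at least 48 hr. Viability was read as ATP luminescence.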
DT40 TDP1 no CPT: qHTS for Inhibitors of human tyrosyl-DNA phosphodiesterase 1 (TDP1): qHTS in cells in absence of CPT | DT40 Tdp1-/- hTDP1 cells, no CPT, ATP luminescence, 48 h | Potency, µM (highest dose often 46.2 µM), hits mostly inhibitors | 15% of 420,000 active | AID 686978, 2013; further: nearly all actives have a fitted effect of over 55% in size
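A cellular qHTS used chicken DT40 cells lacking endogenous Tdp1 but carrying stably transfected human TDP1. Compounds were applied without camptothecin, and cell growth kinetics were judged by ATP-dependent luminescence after ≥48 hr.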
IL1B secr inh: inflammasome signaling inhibition, IL-1 beta readout; THP-1 LPS/ATP IL-1B secretion, AlphaLISA, 16 h; stronger effect = lower value; activity change, % at 57.5 µM; 4.7% of 360,000 active; in the data active means activity change below about -50%; inconclusive means mostly about -30% to -49%
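THP-1 cells pretreated 1 hr with compounds (up to 57.5 uM final), then stimulated with LPS (250 ng/mL final) plus ATP (1.25 mM final); secreted IL-1B measured by AlphaLISA after 16 hr, decreased signal indicating inhibition.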
VP16 counter: inhibits Gal4-VP16 luciferase reporter, ROR gamma counter-screen. Drosophila S2 Gal4-VP16 UAS-luciferase, luminescence, 20 h. Potency, µM (series often up to 53.6 µM), most hits filed as inhibitors. 3.5% of 310,000 active. AID 2546;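 further: Gal4-VP16 expression switched on by copper sulfate through the metallothionein promoter; nearly all actives have a fitted effect of over 50% in size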
RORg inh: blocks mouse ROR gamma transcriptional activity; P51450; Drosophila S2 Gal4-RORgamma UAS-luciferase reporter, 20 h; Potency, µM (highest dose often 53.6 µM), most hits filed as inhibitors; 5.4% of 310,000 active; AID 2551; further: nearly all actives have a fitted effect of over 60% in size
Target sequence (P51450 whole entry, looked up, the tested form may be a part): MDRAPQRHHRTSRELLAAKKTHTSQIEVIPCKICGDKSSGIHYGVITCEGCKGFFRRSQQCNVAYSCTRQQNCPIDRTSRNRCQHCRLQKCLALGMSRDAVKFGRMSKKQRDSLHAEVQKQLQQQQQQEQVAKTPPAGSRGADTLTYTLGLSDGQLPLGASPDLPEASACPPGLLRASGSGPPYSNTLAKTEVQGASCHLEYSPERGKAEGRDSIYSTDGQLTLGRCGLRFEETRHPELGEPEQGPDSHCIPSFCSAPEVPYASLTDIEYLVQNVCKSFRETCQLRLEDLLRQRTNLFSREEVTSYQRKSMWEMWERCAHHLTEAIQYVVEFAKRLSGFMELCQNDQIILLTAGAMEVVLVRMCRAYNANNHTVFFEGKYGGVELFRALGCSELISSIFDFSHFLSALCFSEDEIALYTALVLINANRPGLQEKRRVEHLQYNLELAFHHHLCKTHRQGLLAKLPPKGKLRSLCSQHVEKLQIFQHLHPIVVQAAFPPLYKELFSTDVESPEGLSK
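Stable Schneider cell line, Gal4 DNA-binding domain fused to ROR gamma, UAS-luciferase. Cmpd 1 hr RT → CuSO4 700 uM final → 20 hr RT → luciferase reagent 10 min → luminescence.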
Of the large screens only hits and unclear results are named; the others gave an inactive call; ! = not active in a repeat. Rows were chosen to be rich in hits. Some 21% of all compounds tested hit in one or more screens of this group. Unless noted, the call rests on the fitted dose curve; in most records, active means well fitted curve in the direction sought with a large enough effect; inconclusive means small, poorly fitted or top-dose-only effect, or another doubt; inactive means no such curve, though single readings can be large; an effect the other way counts as inactive or inconclusive.

Cc1ccc(CNC(=O)CCCn2c(=O)c3ccccc3n(Cc3ccccc3Cl)c2=O)cc1	DT40 TDP1 no CPT inconclusive (no result: ELG1 DNA repair, IL1B secr inh, VP16 counter, RORg inh)
O=C(Nc1ccccc1)Nc1ccccc1	TDP1 cell CPT 18.4µM!, DT40 TDP1 no CPT inconclusive, VP16 counter inconclusive (no result: ELG1 DNA repair)
CCN(CC)CCCN=C1N[C@@H](c2cccc(F)c2)C(C(=O)OC)=C(C)N1Cc1ccccc1	TDP1 cell CPT inconclusive, DT40 TDP1 no CPT inconclusive (no result: VP16 counter, RORg inh)
Cc1ccsc1C(=O)NNC(=S)NC1CCCCC1	DT40 TDP1 no CPT inconclusive, VP16 counter 11µM
COC(=O)[C@@]1(Cc2ccc(OC)cc2)[C@@H]2C(=CC(=O)[C@H]2CC(=O)C(=O)N(C)C)CN1C(=O)c1ccccc1	ELG1 DNA repair 9.2µM, DT40 TDP1 no CPT 16µM, IL1B secr inh -76, VP16 counter inconclusive, RORg inh inconclusive
O=C(Nc1ccccc1N1CCN(C(=O)c2ccc(Cl)cc2)CC1)c1ccc([N+](=O)[O-])o1	TDP1 cell CPT 21µM, DT40 TDP1 no CPT inconclusive, IL1B secr inh -76, VP16 counter inconclusive
O=C(CSc1nccc2ccccc12)N1CCN(Cc2ccc3c(c2)OCO3)CC1	TDP1 cell CPT inconclusive, DT40 TDP1 no CPT inconclusive, IL1B secr inh -81 (no result: ELG1 DNA repair, VP16 counter, RORg inh)
Cc1cc(C)n(CCC(=O)N/N=C/c2ccc(Cl)c([N+](=O)[O-])c2)n1	IL1B secr inh -90
COc1cccc(/C=C2\SC(=S)N(CCC(=O)Nc3ccc(O)cc3)C2=O)c1	ELG1 DNA repair inconclusive, DT40 TDP1 no CPT inconclusive
Cc1cc(C)nc(SCc2nnc(SCC(=O)Nc3nccs3)n2C)n1	none
O=C(Nc1ccccc1)Nc1ccc(Cl)nc1Cl	TDP1 cell CPT inconclusive, DT40 TDP1 no CPT inconclusive, IL1B secr inh -79.1 (no result: ELG1 DNA repair, VP16 counter, RORg inh)
COCCNC(=S)Nc1ccccc1Cc1ccccc1	VP16 counter 10µM, RORg inh 3.5µM
CCN(CC)CCNC(=O)c1cnn(-c2ncc3c(n2)-c2ccc(OC)cc2CC3)c1C	none (no result: ELG1 DNA repair, IL1B secr inh, VP16 counter, RORg inh)
Cc1cc(C)c(NC(=O)Nc2ccccc2C)c(Cl)c1	none
CCSc1nnc(NC(=O)[C@@H](NC(=O)c2cccc(C)c2)C(C)C)s1	none
COc1ccc(OC)c(NC(=O)NCc2ccc(F)cc2)c1	none
COc1ccc(CC(=O)Oc2cc(C)ccc2C)cc1	none
CCN1C[C@@H]2[C@@H]3C(=O)N(C)C(=O)[C@@H]3[C@](Cc3ccccc3)(C(=O)OC)N2C1=NC1CCCCC1	TDP1 cell CPT inconclusive, DT40 TDP1 no CPT 21µM (no result: VP16 counter, RORg inh)
Cc1ccc(S(=O)(=O)C2(C(=O)N3CCN(c4ccccc4F)CC3)CC2)cc1	none
CCOC(=O)C(C(=O)N(C)Cc1ccccc1)C1CCCCC1 (stereo unspecified)	TDP1 cell CPT inconclusive, DT40 TDP1 no CPT inconclusive
CC(C)(C)C1CCC(C(=O)Nc2ccccc2)CC1 (stereo unspecified)	TDP1 cell CPT inconclusive, DT40 TDP1 no CPT inconclusive
O=C(N/N=C/c1ccco1)c1ccc(NC(=O)c2ccc(Cl)cc2)cc1	none
O=c1c(=Nc2ccccc2O)c(=O)c2ccccc12	ELG1 DNA repair inconclusive, TDP1 cell CPT 7.31µM, DT40 TDP1 no CPT 11.6µM, VP16 counter inconclusive
COc1ccc(C)cc1Nc1nc2c(S(=O)(=O)c3cc(C)ccc3C)nnn2c2ccsc12	none (no result: ELG1 DNA repair, IL1B secr inh, VP16 counter, RORg inh)
C=CCNc1oc(-c2ccc(OC)cc2)nc1C#N	ELG1 DNA repair inconclusive, TDP1 cell CPT 16µM, DT40 TDP1 no CPT inconclusive, VP16 counter inconclusive, RORg inh inconclusive
CO[C@H]1[C@H](NC(=O)c2ccsc2)c2ccccc2C12CCN(Cc1c(O)ccc3ccccc13)CC2	none (no result: ELG1 DNA repair, IL1B secr inh, VP16 counter, RORg inh)
Cc1ccc(-n2ncc(C(=O)NCc3ccc4c(c3)OCO4)c2C2CCN(C(=O)OC(C)(C)C)CC2)cc1C	TDP1 cell CPT 23µM, DT40 TDP1 no CPT inconclusive (no result: ELG1 DNA repair, IL1B secr inh, VP16 counter, RORg inh)
O=C(N/N=C\c1ccc(Cl)cc1)c1sccc1-n1cccc1	DT40 TDP1 no CPT inconclusive, RORg inh inconclusive
